The list is not random: actives were taken first. Their share in the collection is about 6%.
Tau fluor cs: counter-screen for tau fibril formation inhibitors | Potency, µM (highest dose often 57.7 µM), without a hit: top-dose activity change, negative = decrease | AID 1463 | 0.93% of 280,000 active | tau K18 P301L Alexa594 fluorescence, heparin fibrillization; further: nearly all actives have a fitted effect of over 55% in size
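Human tau K18 P301L (15 uM unlabeled, 0.24 uM Alexa 594-labeled) in 100 mM sodium acetate pH 7 with 20 uM heparin, 6 hr at 37 C. ThT 30 uM added, 1 hr ambient; Alexa 594 FP and total fluorescence read at 555/632 nm.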
Tau fibril ThT: inhibitors of human tau fibril formation, thioflavin T binding; P10636; recombinant tau K18 P301L (four-repeat tau fragment), heparin-induced fibrillization, ThT fluorescence; Potency, µM (titrated, usually from 57.4 µM), without a hit: at the highest dose activity, negative = inhibition, actives largely listed as inhibitors; 2.1% of 270,000 active; AID 1460; further: nearly all actives have a fitted effect of over 55% in size
Target sequence (P10636 561-689 P618L limits assumed): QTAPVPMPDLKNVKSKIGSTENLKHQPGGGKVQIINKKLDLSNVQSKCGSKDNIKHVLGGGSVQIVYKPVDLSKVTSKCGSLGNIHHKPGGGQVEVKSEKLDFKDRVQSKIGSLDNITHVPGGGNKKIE
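Aggregation was driven by heparin (20 uM final) acting on recombinant tau […] bearing P301L in 100 mM sodium acetate pH 7; fibrils were detected with Thioflavin T.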
VDR inhibitor: blocks the human vitamin D receptor; P11473; VDR-SRC2-3 peptide fluorescence polarization, 2 h; Potency, µM, without a hit: max response, negative = inhibition, actives largely listed as inhibitors; 0.93% of 400,000 active
Target sequence (P11473 whole entry, looked up): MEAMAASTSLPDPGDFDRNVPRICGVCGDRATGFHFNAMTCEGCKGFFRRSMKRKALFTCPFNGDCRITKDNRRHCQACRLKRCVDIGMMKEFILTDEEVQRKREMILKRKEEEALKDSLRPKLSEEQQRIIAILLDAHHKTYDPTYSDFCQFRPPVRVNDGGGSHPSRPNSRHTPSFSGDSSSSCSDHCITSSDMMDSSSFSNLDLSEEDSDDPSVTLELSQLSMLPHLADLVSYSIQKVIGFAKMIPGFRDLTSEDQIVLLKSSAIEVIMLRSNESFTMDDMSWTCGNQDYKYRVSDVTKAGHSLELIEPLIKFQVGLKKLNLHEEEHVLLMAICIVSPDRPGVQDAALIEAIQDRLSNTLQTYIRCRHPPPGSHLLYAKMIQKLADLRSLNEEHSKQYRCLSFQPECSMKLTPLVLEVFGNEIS
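Signal is fluorescence polarization, reporting how far test compounds block the interaction of VDR with the SRC2-3 coregulator peptide after a 2 h room-temperature incubation.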
Tau FP inhib: inhibitors of human tau fibril formation; P10636; K18 P301L tau heparin fibrillization, Alexa594 FP, 6 h; Potency, µM (titrated, usually from 57.7 µM), for inactives: at the highest dose activity, negative = inhibition, most hits filed as inhibitors; 0.39% of 280,000 active; AID 1468; further: nearly all actives have a fitted effect of over 55% in size
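Human K18 P301L fragment (15 uM unlabeled plus 0.24 uM Alexa 594-labeled) in 100 mM sodium acetate pH 7 with compound, aggregation induced by 20 uM heparin for 6 hr at 37 C. ThT (30 uM) added for 1 hr, then Alexa 594 FP read.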
PLK1 PBD block: blocks phosphopeptide binding to human PLK1 polo-box domain; P53350; 2.8% of 360,000 active; Potency, µM, for the others: max response, negative = inhibition, actives largely listed as inhibitors; Plk1 PBD binding of FITC phosphopeptide, fluorescence polarization; further: series mostly up to about 57 µM; nearly all actives have a fitted effect of over 65% in size
Sfp PPTase inh: inhibitors of Bacillus subtilis Sfp phosphopantetheinyl transferase | 3.5% of 310,000 active | Biochemical Sfp PPTase activity, qHTS | Potency, µM, without a hit: largest response in the series, negative = inhibition, usual class: inhibitors | AID 1490;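 further: the enzyme is Sfp with the accession as filed and its product quenches rhodamine fluorescence; 0% = enzyme reaction without inhibitor and -100% = no enzyme wells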
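Step 1, compound plus 15 nM Sfp-PPTase, 15 min, room temperature. Step 2, add rhodamine-CoA (5 uM) and BHQ-2-YbbR (12.5 uM). Step 3, read 525/598 nm fluorescence at 0 and 30 min.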
TbPYK confirm: confirmation of Trypanosoma brucei pyruvate kinase inhibitors | shares compounds with PLK1 PBD block | recombinant TbPYK, Kinase-Glo ATP luminescence | Potency, µM (series often up to 76.9 µM), inactives show top-dose activity change, negative = inhibition, usual class: inhibitors | 67% of 890 active; further: nearly all actives have a fitted effect of over 70% in size
TbPYK orthogonal: TbPYK inhibition, orthogonal confirmation; shares compounds with PLK1 PBD block; recombinant TbPYK, ADP-Glo luminescence, 60 min; Potency, µM (series often up to 76.9 µM), for inactives: at the highest dose activity change, negative = inhibition, usual class: inhibitors; 62% of 890 active; AID 720584; further: nearly all actives have a fitted effect of over 75% in size
Starred values were filed as active, the others as inactive; [ ] = another dose, or the depositor's remark. The call rests on the fitted dose curve; in most records, active means well fitted curve in the direction sought with a large enough effect; inconclusive means small, poorly fitted or top-dose-only effect, or another doubt; inactive means no such curve, though single readings can be large; an effect the other way counts as inactive or inconclusive. Unless noted, on the % scale 0 is the no-effect control and ±100 the full control effect; potency means the concentration at half of the fitted maximal effect.

How did COc1cc(C2Nn3c(nnc3-c3ccccc3OC)S2)ccc1O (stereo not given) do in these assays?
Tau fluor cs: -8%; Tau fibril ThT: -8%; VDR inhibitor: 1%; Tau FP inhib: -8%; PLK1 PBD block: 21µM*; Sfp PPTase inh: inconclusive; TbPYK confirm: 0.22µM*; TbPYK orthogonal: 4µM*

What do the screens show for `O=C(NCCc1ccc(O)c(O)c1)C1COc2ccccc2O1` (stereo not given)?
VDR inhibitor: -2%; PLK1 PBD block: -9%; Sfp PPTase inh: 50µM*; TbPYK confirm: 18µM*; TbPYK orthogonal: 18µM*

Results for Clc1ccc(N=c2ssnc2Cl)cc1 ?
Tau fluor cs: -22%; Tau fibril ThT: 13µM*; VDR inhibitor: 25µM*; Tau FP inhib: 18µM*; PLK1 PBD block: 1.9µM*; Sfp PPTase inh: 4µM*; TbPYK confirm: 7.9µM*; TbPYK orthogonal: 10µM*

Results for COC(=O)/C=c1\sc2ncnn2c1=O ?
Tau fluor cs: -14%; Tau fibril ThT: 16µM*; VDR inhibitor: -14%; Tau FP inhib: 14µM*; PLK1 PBD block: inconclusive; Sfp PPTase inh: 10µM*; TbPYK confirm: 28µM*; TbPYK orthogonal: 28µM*

How did COc1ccc(CCN2C(=O)COc3ccccc3C2C(=O)NC(C)(C)C)cc1OC (stereo not given) do in these assays?
PLK1 PBD block: -5%

What do the screens show for `Cc1ccc(Cn2c(SCc3ccc(C(=O)N4CCCCC4)cc3)nc3ccncc32)cc1`?
Tau fluor cs: -8%; Tau fibril ThT: -5%; VDR inhibitor: 4%; Tau FP inhib: -1%

How did Cc1[nH]oc(=O)c1N=Nc1c(Cl)cccc1Cl do in these assays?
Tau fluor cs: -7%; Tau fibril ThT: inconclusive; VDR inhibitor: -5%; Tau FP inhib: -7%; PLK1 PBD block: -6%; Sfp PPTase inh: -20%

Results for Cc1sc2ccccc2[n+]1CC(=O)O ?
Tau fluor cs: -16%; Tau fibril ThT: 28µM*; VDR inhibitor: 22µM*; Tau FP inhib: 32µM*; PLK1 PBD block: inconclusive; Sfp PPTase inh: 2µM*; TbPYK confirm: 3.5µM*; TbPYK orthogonal: 13µM*

Results for O=C1C=CC2=C3c4cc(O)c(O)cc4CC3(O)COC2=C1O (stereo not given) ?
Tau fluor cs: 4µM*[quencher]; Tau fibril ThT: 3.2µM*; VDR inhibitor: inconclusive; Tau FP inhib: 7.9µM*; PLK1 PBD block: 27µM*; Sfp PPTase inh: 14µM*; TbPYK confirm: 7.1µM*; TbPYK orthogonal: 4µM*

How did CCOc1cc2[nH]c(=S)n(Cc3ccc(C(=O)NCCN(CC)CC)cc3)c(=O)c2cc1OCC do in these assays?
VDR inhibitor: -11%; PLK1 PBD block: -13%; Sfp PPTase inh: -7%; TbPYK confirm: 14µM*; TbPYK orthogonal: 14µM*

How did CCCCNC(=O)N1CCN(c2ccccc2OC)CC1 do in these assays?
Tau fluor cs: -6%; Tau fibril ThT: -9%; VDR inhibitor: -1%; Tau FP inhib: -1%; PLK1 PBD block: -2%; Sfp PPTase inh: 17%

Results for COc1cc(-c2noc(-c3ccc(N(C)C)c([N+](=O)[O-])c3)n2)cc(OC)c1OC ?
Tau fluor cs: -30%; Tau fibril ThT: -3%; VDR inhibitor: -3%; Tau FP inhib: -4%

What do the screens show for `CCOc1ccccc1-n1c(=S)sc2c(=O)n(-c3ccc(C)cc3)c(=S)[nH]c21`?
Tau fluor cs: -3%; Tau fibril ThT: -7%; VDR inhibitor: inconclusive; Tau FP inhib: -8%; PLK1 PBD block: 6.7µM*; Sfp PPTase inh: 45µM*; TbPYK confirm: 4.5µM*; TbPYK orthogonal: 6.3µM*

How did N#Cc1c(NC(=O)CCC(=O)O)sc2c1CCCCC2 do in these assays?
Tau fluor cs: -13%; Tau fibril ThT: 20µM*; VDR inhibitor: 0%; Tau FP inhib: inconclusive; PLK1 PBD block: 27µM*; Sfp PPTase inh: 20µM*; TbPYK confirm: inconclusive; TbPYK orthogonal: inconclusive

Results for O=C1N/C(=C/c2ccc(N3CCOCC3)o2)C(=O)N1c1ccccc1 ?
Tau fluor cs: 3%; Tau fibril ThT: inconclusive; VDR inhibitor: 45µM*; Tau FP inhib: -16%; PLK1 PBD block: 49%; Sfp PPTase inh: -91%; TbPYK confirm: inconclusive; TbPYK orthogonal: 16µM*

How did Cc1nn(CC(=O)N2CCN(c3ccccc3)CC2)c(=O)c2cc3sccc3n12 do in these assays?
Tau fluor cs: -4%; Tau fibril ThT: 0%; VDR inhibitor: -15%; Tau FP inhib: 3%

Results for c1ccc(CN(CCN(Cc2ccccn2)Cc2ccccn2)Cc2ccccn2)nc1 ?
Tau fluor cs: -15%; Tau fibril ThT: inconclusive; VDR inhibitor: 5%; Tau FP inhib: -14%; Sfp PPTase inh: 25%

Results for C=CCNC(=S)NNC(=O)c1cccn(Cc2ccc(Cl)cc2Cl)c1=O ?
Tau fluor cs: -14%; Tau fibril ThT: -9%; VDR inhibitor: -5%; Tau FP inhib: 7%; PLK1 PBD block: -16%; Sfp PPTase inh: 6%; TbPYK confirm: 0.89µM*; TbPYK orthogonal: 2.8µM*

What do the screens show for `CC1(C)Cc2c(C#N)c(N)sc(=S)c2CS1`?
Tau fluor cs: inconclusive; Tau fibril ThT: 18µM*; VDR inhibitor: inconclusive; Tau FP inhib: -5%; PLK1 PBD block: 8.4µM*; Sfp PPTase inh: 16µM*; TbPYK confirm: inconclusive; TbPYK orthogonal: inconclusive

Results for O=C(Nc1ccc(Cl)cc1)C(Cl)C(=O)c1ccccc1 (stereo not given) ?
VDR inhibitor: 18µM*; PLK1 PBD block: 0.6µM*; Sfp PPTase inh: 28µM*; TbPYK confirm: 7.9µM*; TbPYK orthogonal: 14µM*

What do the screens show for `c1cc2c(cc1CN1CCOCC1)OCO2`?
Tau fluor cs: -12%; Tau fibril ThT: -1%; VDR inhibitor: -12%; Tau FP inhib: 7%; PLK1 PBD block: -7%; Sfp PPTase inh: 9%; TbPYK confirm: 12%; TbPYK orthogonal: -3%

How did COc1ccc(OC)c(NC2c3ccccc3C(=O)N2Cc2ccc3c(c2)OCO3)c1 (stereo not given) do in these assays?
Tau fluor cs: inconclusive; Tau fibril ThT: inconclusive; VDR inhibitor: 1%; Tau FP inhib: 9%; PLK1 PBD block: -7%; Sfp PPTase inh: 7%; TbPYK confirm: inconclusive; TbPYK orthogonal: 35µM*
